Assay results as given in PubChem BioAssay AID720706 (Broad Institute, 2013).
The campaign covered roughly 350,000 compounds. About 5,500 (1.6%) were called active. The sample holds actives, similar compounds and a random draw of the others, so the mix is not that of the screen.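 How the source made its calls: active means significant combined selectivity score with lowered wild-type GFP, culture density cut under 30%, mutant RFP and density less affected; inactive means any of these conditions unmet.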

Assay: GFP drop in mixed WT/humanized-ribosome E. coli culture – GFP/RFP fluorescence, OD600, single point, bacterial rRNA inhibitor project, primary screen (AID 720706)
Details: E. coli WT GFP vs humanized-ribosome RFP mutants, 24 h; GFP signal change (wild-type ribosome): stronger effect = lower value, DMSO median 0, no signal -100; OD600 change: measured here: OD600 growth, DMSO median 0, no signal -100; RFP signal change: measured here: RFP humanized mutant strains, DMSO median 0, no signal -100, concentration not given here

SMILES | GFP signal change (wild-type ribosome) | OD600 change [%] | RFP signal change [%]
CCCOc1ccc(F)cc1-c1cc(C(=O)Nc2ccc(F)c(Cl)c2)[nH]n1 | -11.9% (inactive) | -20.4 | 8.72
CC(C)NC(=O)N[C@@H]1CC[C@H](CC(=O)NC2Cc3ccccc3C2)O[C@H]1CO | 1.59% (inactive) | 0.47 | -1.63
COc1ccccc1NC(=O)N1C[C@@H]2[C@H](c3ccccc31)[C@H](CO)N2CC1CCOCC1 | 0.276% (inactive) | -6.98 | 0.913
CN(CC(=O)NCc1cccnc1)S(=O)(=O)c1cc(Cl)ccc1Cl | 5.23% (inactive) | -2.3 | -0.601
O=C(CSc1nnnn1-c1ccc(O)cc1)c1ccc(F)cc1 | -23.8% (inactive) | -18.1 | -2.43
COC(=O)c1ccc(COC(=O)CNC(=O)c2cccc(OC)c2)o1 | 3.46% (inactive) | 11.4 | -1.13
O=C(C[C@@H]1CC[C@@H](NC(=O)C2CCOCC2)[C@H](CO)O1)Nc1ccc(-c2ccccc2)cc1 | -6.86% (inactive) | -2.81 | -1.67
Cc1ccc(Cn2nnc3c(=O)[nH]c(C4CCN(S(=O)(=O)/C=C/c5ccccc5)CC4)nc32)cc1 | -1.02% (inactive) | -8.59 | 5.14
CC(=O)Nc1ccc(S(=O)(=O)N2CCN(c3ccc([N+](=O)[O-])c(NCCN4CCOCC4)c3)CC2)cc1 | -2.32% (inactive) | 3 | 1.54
CN1CCN(c2ccc(NC(=O)c3ccc4c(c3)OCCO4)cc2Cl)CC1 | 3.42% (inactive) | 2.75 | -7.15
CN1C[C@@H]2[C@H](c3ccccc31)[C@@H](CO)N2C(=O)Nc1ccccc1 | -1.61% (inactive) | -4.19 | -0.289
Cc1snc(SCc2c(F)cccc2Cl)c1C#N | -4.85% (inactive) | -10.8 | -3.63
O=C(C[C@H]1CC[C@@H]2[C@H](COC[C@H](O)CN2Cc2ccc(Oc3ccccc3)cc2)O1)N1CCN(c2ccccc2)CC1 | -14.8% (inactive) | -41.1 | 19.9
C[C@H]1CCCCO[C@H](CN(C)CC2CCCCC2)[C@@H](C)CN([C@@H](C)CO)C(=O)c2cc(NS(=O)(=O)c3ccc(Cl)cc3)ccc2O1 | -56.3% (inactive) | -77.3 | -17.5
CN(C)CCCN(C(=O)c1ccc(S(=O)(=O)N2CCCCCC2)cc1)c1nc2cc3c(cc2s1)OCCO3 | -30% (active) | -20.1 | 0.23
O=C(NCCN1CCCCC1)[C@@H]1N[C@@H]2c3ccc(-c4ccccc4)c(=O)n3C[C@@H]2[C@H]1CO | -1.4% (inactive) | 4.26 | -4
CC(C)(C)OC(=O)N1CCC(NC(=O)c2[nH]cnc2C(=O)N[C@@H](Cc2ccccc2)C(=O)OCc2ccccc2)CC1 | 12.4% (inactive) | -1.46 | 0.755
COc1ccc(CN(C)C[C@@H]2Oc3ccc(NS(=O)(=O)c4cn(C)cn4)cc3C(=O)N([C@@H](C)CO)C[C@H]2C)cc1 | -0.89% (inactive) | 10.2 | -0.875
CN1c2ccc([N+](=O)[O-])cc2C(C)(C)C12C=Cc1cc(C(=O)O)ccc1O2 (stereo not given) | -34.2% (active) | -21.4 | -10.7
COc1ccc(S(=O)(=O)Nc2ccc3c(c2)C(=O)N([C@H](C)CO)C[C@H](C)[C@H](CN(C)S(=O)(=O)c2ccc(Cl)cc2)O3)cc1 | -0.9% (inactive) | -8.14 | 4.68
Cn1c(CCN2CCN(c3ccccn3)CC2)nc2cc(NS(=O)(=O)c3ccc(F)cc3)ccc21 | -28.9% (active) | -17 | 3.47
COC(=O)[C@@H]1[C@@H](CO)[C@@H]2Cn3c(ccc(-c4ccccc4F)c3=O)[C@@H]2N1CC1CCOCC1 | 1.95% (inactive) | -6.47 | 6.87
CC1CCCN(c2ccc(C(=O)NCCc3ccccc3)cn2)C1 (stereo not given) | -19.9% (active) | -8.59 | 0.765
O=S1(=O)CC(N2CCN(Cc3ccccc3F)CC2)CN1Cc1cn(Cc2cccc(C(F)(F)F)c2)nn1 (stereo not given) | -29.5% (active) | -22.9 | -2.53
CCCC#Cc1ccc([C@H]2[C@@H](CO)N3CCCCN(S(=O)(=O)Cc4ccccc4)C[C@H]23)cc1 | -54.1% (inactive) | -75.8 | -7.77
O=C(Nc1cc(F)ccc1F)N1CC(=O)N2[C@H](CO)[C@@H](c3ccc(-c4cccnc4)cc3)[C@@H]2C1 | -12% (inactive) | -3.71 | -3.33
CCN(CC)CCn1c2c(c(SCC(=O)Nc3nc4ccccc4s3)nc1=O)CCCC2 | -8.54% (inactive) | -9.96 | 4.44
CCOc1ccc(C2C3=C(CCCC3=O)N(CC(=O)O)C3=C2C(=O)CCC3)cc1 | 17.4% (inactive) | 6.44 | -0.227
COc1ccc(NC(=O)c2cc3nc(-c4ccccc4)cc(C)n3n2)cc1OC | -22% (inactive) | -22.4 | -6.99
CC(C)C#Cc1ccc([C@H]2[C@@H](CO)N3CCCCN(C(=O)Nc4ccccc4)C[C@H]23)cc1 | -26% (inactive) | -29.6 | 1.8
